The values below come from paper PMC7862700, “An all-to-all approach to the identification of sequence-specific readers for epigenetic DNA modifications on cytosine”.

What all share (assay): DAPPL (digital affinity profiling via proximity ligation, sequencing); 10 mM Tris-HCl pH 7.5, 50 mM NaCl, 1 mM DTT, 4% glycerol, room temperature, 30 min; GST-TFs on glutathione beads, 16-mer random dsDNA library, 0.1% formaldehyde crosslink after washing; high values mean tight binding
One experiment deals with T1, FEV (Homo sapiens, UniProt Q99581 1-238).
T1 sequence: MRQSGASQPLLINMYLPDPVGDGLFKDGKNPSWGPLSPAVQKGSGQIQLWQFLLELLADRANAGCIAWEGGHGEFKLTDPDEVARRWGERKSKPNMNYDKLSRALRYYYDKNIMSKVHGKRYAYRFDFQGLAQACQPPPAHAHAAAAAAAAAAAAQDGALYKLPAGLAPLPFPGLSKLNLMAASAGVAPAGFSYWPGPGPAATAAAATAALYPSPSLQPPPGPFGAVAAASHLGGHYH
To be noted: protein: recombinant; tags: N-terminal GST; dsDNA, one strand shown. The method, boiled down: (§1)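 In yeast, human transcription factors were expressed with a GST fusion, then pulled down on glutathione beads and given DNA barcodes. Pooled with a tag-only sample, they were exposed to 200 nmole of a 16-mer random double-stranded DNA library (Tris/NaCl/DTT/glycerol buffer, room temperature, 30 min), washed, crosslinked with 0.1% formaldehyde, proximity-ligated using BsaI/T4 ligase for 1 h at 37 °C, PCR-amplified and read on an Illumina NextSeq500. Each hexamer's frequency of reads for a factor, divided by the matching frequency for the tag-only sample, gives the binding signal.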

The next experiment has as its target ETV5 (Homo sapiens, UniProt P41161 1-510). To be noted: protein: recombinant; tags: N-terminal GST; dsDNA, one strand shown. The method, boiled down: as §1
A further experiment deals with HSF1 (Homo sapiens, UniProt Q00613 1-529). To be noted: protein: recombinant; tags: N-terminal GST; chain copies: 3; dsDNA, one strand shown. An outline of the steps: as §1
In the next experiment the target is T2, SPIC (Homo sapiens, UniProt Q8N5J4 1-248).
T2 sequence: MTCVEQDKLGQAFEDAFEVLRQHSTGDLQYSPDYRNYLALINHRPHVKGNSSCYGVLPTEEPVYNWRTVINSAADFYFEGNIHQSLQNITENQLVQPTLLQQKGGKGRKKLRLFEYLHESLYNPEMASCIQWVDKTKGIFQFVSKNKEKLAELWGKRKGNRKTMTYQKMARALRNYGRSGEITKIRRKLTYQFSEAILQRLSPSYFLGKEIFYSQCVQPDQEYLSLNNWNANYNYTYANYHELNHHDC
To be noted: protein: recombinant; tags: N-terminal GST; dsDNA, one strand shown. An outline of the steps: as §1

Another experiment has as its target ELF4 (Homo sapiens, UniProt Q99607 1-663). To be noted: protein: recombinant; tags: N-terminal GST; dsDNA, one strand shown. The method, boiled down: as §1
Another experiment deals with T3, ELK4 (Homo sapiens, UniProt P28324-2 1-405).
T3 sequence: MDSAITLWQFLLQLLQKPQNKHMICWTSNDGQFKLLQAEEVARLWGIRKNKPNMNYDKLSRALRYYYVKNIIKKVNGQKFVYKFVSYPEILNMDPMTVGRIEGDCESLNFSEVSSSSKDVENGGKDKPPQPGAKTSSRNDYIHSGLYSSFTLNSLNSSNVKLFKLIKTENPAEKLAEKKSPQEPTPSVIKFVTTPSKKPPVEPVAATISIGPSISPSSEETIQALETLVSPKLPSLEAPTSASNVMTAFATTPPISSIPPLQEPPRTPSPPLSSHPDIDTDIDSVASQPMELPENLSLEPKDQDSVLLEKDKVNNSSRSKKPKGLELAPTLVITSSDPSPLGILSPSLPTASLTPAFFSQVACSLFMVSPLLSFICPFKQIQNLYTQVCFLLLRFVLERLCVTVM
To be noted: protein: recombinant; tags: N-terminal GST; dsDNA, one strand shown. The method, boiled down:
as §1

The next experiment deals with T4, ETV2 (Homo sapiens, UniProt O00321 1-342).
T4 sequence: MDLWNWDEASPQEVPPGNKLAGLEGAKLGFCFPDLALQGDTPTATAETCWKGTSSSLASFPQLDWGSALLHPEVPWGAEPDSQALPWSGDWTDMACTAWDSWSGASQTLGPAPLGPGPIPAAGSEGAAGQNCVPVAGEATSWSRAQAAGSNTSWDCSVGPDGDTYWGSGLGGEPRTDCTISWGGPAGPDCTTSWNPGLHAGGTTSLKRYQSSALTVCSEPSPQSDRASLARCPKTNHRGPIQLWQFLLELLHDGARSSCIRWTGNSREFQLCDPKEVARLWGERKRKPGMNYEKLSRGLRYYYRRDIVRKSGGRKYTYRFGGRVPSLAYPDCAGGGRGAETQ
To be noted: protein: recombinant; tags: N-terminal GST; dsDNA, one strand shown. An outline of the steps: as §1

Another experiment has as its target T5, ELF3 (Homo sapiens, UniProt P78545 1-371).
T5 sequence: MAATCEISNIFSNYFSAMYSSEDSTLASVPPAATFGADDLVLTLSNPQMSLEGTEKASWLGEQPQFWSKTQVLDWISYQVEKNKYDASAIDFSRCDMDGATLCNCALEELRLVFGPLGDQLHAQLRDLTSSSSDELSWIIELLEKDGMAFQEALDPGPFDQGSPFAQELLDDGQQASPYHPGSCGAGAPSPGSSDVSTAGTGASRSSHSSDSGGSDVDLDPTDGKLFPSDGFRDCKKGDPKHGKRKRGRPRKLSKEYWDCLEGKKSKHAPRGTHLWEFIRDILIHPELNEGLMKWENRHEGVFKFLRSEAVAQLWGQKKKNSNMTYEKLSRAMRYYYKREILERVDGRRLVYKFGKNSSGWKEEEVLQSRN
To be noted: protein: recombinant; tags: N-terminal GST; dsDNA, one strand shown. The method, boiled down: as §1

A further experiment concerns the target CRX (Homo sapiens, UniProt O43186 1-299). To be noted: protein: recombinant; tags: N-terminal GST; dsDNA, one strand shown. An outline of the steps: as §1
A further experiment addresses ETV1 (Homo sapiens, UniProt P50549 1-477). To be noted: protein: recombinant; tags: N-terminal GST; dsDNA, one strand shown. The method, boiled down: as §1
The target of a further experiment is T6, ERF (Homo sapiens, UniProt P50548 1-548).
T6 sequence: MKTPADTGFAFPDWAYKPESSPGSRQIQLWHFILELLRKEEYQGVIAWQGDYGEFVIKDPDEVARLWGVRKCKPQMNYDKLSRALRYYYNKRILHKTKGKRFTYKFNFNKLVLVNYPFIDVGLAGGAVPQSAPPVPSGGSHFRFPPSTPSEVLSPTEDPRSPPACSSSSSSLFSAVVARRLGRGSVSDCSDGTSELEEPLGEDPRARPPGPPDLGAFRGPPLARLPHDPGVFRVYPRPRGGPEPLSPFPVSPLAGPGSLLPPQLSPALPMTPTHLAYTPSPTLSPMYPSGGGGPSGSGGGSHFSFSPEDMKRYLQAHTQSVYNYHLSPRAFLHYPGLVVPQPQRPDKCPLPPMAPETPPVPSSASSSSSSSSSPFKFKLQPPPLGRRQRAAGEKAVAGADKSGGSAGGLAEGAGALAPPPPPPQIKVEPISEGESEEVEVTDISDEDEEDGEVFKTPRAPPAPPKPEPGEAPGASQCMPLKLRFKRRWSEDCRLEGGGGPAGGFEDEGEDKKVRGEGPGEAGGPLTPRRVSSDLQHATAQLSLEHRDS
To be noted: protein: recombinant; tags: N-terminal GST; dsDNA, one strand shown. The method, boiled down: as §1

Another experiment deals with T7, ETV3L (Homo sapiens, UniProt Q6ZN32 1-361).
T7 sequence: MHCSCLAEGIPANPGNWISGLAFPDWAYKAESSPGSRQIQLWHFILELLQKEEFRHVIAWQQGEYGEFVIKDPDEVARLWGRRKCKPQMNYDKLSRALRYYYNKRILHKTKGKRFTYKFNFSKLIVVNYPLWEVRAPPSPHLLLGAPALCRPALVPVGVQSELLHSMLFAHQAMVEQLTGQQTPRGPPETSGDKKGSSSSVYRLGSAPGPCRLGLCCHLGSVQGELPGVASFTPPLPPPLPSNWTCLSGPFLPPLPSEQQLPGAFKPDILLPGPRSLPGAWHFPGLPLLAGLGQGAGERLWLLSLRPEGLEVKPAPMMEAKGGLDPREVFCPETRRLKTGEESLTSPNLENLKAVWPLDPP
To be noted: protein: recombinant; tags: N-terminal GST; dsDNA, one strand shown. An outline of the steps:
as §1

The target in a further experiment is T8, ETS2 (Homo sapiens, UniProt P15036 1-469).
T8 sequence: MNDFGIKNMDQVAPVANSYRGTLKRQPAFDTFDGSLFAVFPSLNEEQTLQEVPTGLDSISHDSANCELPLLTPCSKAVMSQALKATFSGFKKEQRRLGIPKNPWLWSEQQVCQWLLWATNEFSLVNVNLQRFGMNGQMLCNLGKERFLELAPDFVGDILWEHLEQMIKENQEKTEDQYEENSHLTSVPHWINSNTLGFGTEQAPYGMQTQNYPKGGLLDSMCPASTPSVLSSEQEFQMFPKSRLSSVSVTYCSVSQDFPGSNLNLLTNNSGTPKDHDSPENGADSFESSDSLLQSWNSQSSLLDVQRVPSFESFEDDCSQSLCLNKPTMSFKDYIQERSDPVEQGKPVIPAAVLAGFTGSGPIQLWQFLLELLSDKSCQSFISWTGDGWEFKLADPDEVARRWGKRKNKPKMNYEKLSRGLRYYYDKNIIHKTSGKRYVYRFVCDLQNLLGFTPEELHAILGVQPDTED
To be noted: protein: recombinant; tags: N-terminal GST; dsDNA, one strand shown. An outline of the steps: as §1

Another experiment addresses T9, SPDEF (Homo sapiens, UniProt O95238 1-335).
T9 sequence: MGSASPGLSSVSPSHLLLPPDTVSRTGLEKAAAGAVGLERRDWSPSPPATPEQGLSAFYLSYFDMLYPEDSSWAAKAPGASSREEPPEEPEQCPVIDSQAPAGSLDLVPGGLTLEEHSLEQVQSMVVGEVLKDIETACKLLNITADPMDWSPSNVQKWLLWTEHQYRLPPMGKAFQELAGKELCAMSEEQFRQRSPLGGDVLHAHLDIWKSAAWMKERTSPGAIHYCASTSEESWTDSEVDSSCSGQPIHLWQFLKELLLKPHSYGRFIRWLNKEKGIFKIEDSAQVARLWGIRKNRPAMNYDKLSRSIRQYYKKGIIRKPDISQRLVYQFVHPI
To be noted: protein: recombinant; tags: N-terminal GST; dsDNA, one strand shown. An outline of the steps: as §1

A further experiment deals with T10, ETV7 (Homo sapiens, UniProt Q9Y603 1-341).
T10 sequence: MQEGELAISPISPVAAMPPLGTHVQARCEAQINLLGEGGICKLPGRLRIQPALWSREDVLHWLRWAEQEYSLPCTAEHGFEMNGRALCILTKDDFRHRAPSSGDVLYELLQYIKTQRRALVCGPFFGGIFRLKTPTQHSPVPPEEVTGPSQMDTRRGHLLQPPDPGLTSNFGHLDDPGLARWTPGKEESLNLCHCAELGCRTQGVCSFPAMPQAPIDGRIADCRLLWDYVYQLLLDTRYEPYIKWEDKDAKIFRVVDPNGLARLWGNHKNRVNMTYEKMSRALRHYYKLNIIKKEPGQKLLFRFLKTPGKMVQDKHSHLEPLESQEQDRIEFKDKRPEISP
To be noted: protein: recombinant; tags: N-terminal GST; dsDNA, one strand shown. The method, boiled down:
as §1

The target of a further experiment is T11, ELF5 (Homo sapiens, UniProt Q9UKW6-2 1-255).
T11 sequence: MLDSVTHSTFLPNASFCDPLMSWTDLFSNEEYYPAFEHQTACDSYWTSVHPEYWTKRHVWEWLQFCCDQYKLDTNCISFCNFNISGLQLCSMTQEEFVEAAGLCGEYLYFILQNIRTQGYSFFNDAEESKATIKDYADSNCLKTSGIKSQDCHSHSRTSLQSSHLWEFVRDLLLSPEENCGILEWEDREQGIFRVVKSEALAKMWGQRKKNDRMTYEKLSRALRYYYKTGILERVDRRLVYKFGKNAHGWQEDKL
To be noted: protein: recombinant; tags: N-terminal GST; dsDNA, one strand shown. The method, boiled down: as §1

The target in a further experiment is T12, ETV3 (Homo sapiens, UniProt P41162-2 1-143).
T12 sequence: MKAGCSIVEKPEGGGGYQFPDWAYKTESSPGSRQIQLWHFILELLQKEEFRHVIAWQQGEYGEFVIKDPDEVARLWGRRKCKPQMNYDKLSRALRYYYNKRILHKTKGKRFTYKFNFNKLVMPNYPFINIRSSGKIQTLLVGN
To be noted: protein: recombinant; tags: N-terminal GST; dsDNA, one strand shown. The method, boiled down:
as §1

In the next experiment the target is ETV6 (Homo sapiens, UniProt P41212 1-452). To be noted: protein: recombinant; tags: N-terminal GST; dsDNA, one strand shown. An outline of the steps: as §1
Chain of ETV6 (P41212 whole entry): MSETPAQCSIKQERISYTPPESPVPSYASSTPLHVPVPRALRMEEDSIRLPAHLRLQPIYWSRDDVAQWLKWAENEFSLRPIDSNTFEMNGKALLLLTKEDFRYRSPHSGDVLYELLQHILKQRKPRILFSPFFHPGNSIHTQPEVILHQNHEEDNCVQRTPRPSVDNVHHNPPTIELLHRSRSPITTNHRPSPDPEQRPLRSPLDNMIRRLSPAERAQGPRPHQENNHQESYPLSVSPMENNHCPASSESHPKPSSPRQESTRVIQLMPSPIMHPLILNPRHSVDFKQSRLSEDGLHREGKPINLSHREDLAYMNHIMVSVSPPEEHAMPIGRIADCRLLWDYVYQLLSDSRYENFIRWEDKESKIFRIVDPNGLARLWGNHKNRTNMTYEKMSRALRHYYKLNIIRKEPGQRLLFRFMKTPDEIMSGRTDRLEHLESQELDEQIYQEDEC

Chain of ETV5 (P41161 whole entry): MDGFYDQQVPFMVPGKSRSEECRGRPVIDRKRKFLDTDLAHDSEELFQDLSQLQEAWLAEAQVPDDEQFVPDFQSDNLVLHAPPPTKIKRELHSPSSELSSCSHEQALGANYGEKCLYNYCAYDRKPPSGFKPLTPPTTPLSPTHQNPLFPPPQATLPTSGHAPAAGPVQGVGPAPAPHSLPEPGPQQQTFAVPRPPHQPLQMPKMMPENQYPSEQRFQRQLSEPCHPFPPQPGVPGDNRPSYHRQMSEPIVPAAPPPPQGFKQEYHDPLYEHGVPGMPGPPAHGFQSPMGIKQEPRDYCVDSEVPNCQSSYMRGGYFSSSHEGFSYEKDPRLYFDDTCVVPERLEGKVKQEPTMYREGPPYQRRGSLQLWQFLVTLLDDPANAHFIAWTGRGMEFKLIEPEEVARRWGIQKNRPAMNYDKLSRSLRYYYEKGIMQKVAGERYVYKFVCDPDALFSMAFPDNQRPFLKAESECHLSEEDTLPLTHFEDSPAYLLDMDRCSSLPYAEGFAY
Chain of CRX (O43186 whole entry): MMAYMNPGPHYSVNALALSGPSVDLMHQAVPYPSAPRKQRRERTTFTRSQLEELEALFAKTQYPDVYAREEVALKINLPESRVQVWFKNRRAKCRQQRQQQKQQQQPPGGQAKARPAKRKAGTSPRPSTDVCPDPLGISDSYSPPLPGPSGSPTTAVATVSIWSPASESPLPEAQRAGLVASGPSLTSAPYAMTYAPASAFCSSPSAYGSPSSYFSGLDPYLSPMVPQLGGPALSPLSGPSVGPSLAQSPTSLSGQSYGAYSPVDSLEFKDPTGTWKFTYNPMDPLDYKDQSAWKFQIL
Chain of HSF1 (Q00613 whole entry): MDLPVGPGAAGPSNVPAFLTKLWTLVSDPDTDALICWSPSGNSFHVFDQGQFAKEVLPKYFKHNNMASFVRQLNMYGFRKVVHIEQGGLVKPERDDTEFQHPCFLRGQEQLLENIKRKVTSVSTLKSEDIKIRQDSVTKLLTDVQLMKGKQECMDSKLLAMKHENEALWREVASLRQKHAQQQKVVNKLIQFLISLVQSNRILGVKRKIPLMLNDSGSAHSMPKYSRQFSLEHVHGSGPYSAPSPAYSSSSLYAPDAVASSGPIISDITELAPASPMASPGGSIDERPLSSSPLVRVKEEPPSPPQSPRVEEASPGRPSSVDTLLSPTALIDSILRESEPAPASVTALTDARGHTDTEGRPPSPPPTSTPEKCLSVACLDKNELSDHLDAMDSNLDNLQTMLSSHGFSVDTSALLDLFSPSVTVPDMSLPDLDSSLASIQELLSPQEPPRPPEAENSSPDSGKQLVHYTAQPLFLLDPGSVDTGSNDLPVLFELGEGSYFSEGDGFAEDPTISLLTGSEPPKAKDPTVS
Chain of ETV1 (P50549 whole entry): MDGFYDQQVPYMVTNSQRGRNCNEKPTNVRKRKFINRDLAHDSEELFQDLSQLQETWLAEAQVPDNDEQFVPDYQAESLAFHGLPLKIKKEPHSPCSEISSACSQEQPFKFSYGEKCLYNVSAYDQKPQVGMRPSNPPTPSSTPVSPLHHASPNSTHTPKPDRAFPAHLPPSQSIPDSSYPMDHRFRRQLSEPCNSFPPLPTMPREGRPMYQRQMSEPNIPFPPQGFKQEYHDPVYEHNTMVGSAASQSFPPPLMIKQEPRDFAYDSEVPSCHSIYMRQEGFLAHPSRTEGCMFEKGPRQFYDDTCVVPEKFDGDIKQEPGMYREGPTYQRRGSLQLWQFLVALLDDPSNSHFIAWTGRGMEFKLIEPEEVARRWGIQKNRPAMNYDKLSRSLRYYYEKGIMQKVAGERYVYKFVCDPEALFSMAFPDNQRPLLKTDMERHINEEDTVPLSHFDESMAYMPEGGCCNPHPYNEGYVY
Chain of ELF4 (Q99607 whole entry): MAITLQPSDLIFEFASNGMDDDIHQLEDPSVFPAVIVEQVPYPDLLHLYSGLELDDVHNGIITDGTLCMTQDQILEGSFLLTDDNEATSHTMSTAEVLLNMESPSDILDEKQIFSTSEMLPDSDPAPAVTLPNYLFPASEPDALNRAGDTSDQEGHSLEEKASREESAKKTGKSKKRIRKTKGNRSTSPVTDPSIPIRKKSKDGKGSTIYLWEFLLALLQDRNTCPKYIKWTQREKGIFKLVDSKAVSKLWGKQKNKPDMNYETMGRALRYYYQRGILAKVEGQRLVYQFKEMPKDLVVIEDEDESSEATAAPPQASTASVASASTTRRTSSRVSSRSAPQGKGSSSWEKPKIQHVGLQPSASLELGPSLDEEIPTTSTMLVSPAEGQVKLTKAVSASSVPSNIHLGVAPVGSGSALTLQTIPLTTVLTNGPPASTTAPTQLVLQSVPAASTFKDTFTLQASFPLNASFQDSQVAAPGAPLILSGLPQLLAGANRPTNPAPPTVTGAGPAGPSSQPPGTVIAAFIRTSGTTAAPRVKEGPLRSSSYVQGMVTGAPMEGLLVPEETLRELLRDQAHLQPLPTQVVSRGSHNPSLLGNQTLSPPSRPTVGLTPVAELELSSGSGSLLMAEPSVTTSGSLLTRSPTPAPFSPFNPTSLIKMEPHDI

Turning to TAGCAC, the binding signal was 1.22 fold enrichment (6-mer frequency, TF over GST control) in the experiment with FEV; 1.14 fold enrichment (6-mer frequency, TF over GST control) with ETV5; 1.24 fold enrichment (6-mer frequency, TF over GST control) with HSF1; 1.04 fold enrichment (6-mer frequency, TF over GST control) in the experiment with SPIC; 1.18 fold enrichment (6-mer frequency, TF over GST control) with ELF4; 1.11 fold enrichment (6-mer frequency, TF over GST control) with ELK4. Moreover, the binding signal in the experiment with ETV2 was 1.25 fold enrichment (6-mer frequency, TF over GST control); with ELF3, 1.15 fold enrichment (6-mer frequency, TF over GST control); with CRX, 1.22 fold enrichment (6-mer frequency, TF over GST control); with ETV1, 1.19 fold enrichment (6-mer frequency, TF over GST control); with ERF it was 1.33 fold enrichment (6-mer frequency, TF over GST control); in the experiment with ETV3L, 1.21 fold enrichment (6-mer frequency, TF over GST control). Besides, the binding signal is 1.15 fold enrichment (6-mer frequency, TF over GST control) with ETS2; 1.14 fold enrichment (6-mer frequency, TF over GST control) with SPDEF; 1.08 fold enrichment (6-mer frequency, TF over GST control) with ETV7; 1.09 fold enrichment (6-mer frequency, TF over GST control) in the experiment with ELF5; 1.1 fold enrichment (6-mer frequency, TF over GST control) with ETV3; 1.02 fold enrichment (6-mer frequency, TF over GST control) with ETV6.
